Compounds with a hit are over-represented: about 5.3% of the library has one in this group of screens.
PostGolgi yeast = growth inhibition of a yeast mutant, post-Golgi transport screen; post-Golgi transport phenotypic cell assay; inhibition, % at 10 µM; 0.9% of 98,000 active; AID 739;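 further: yeast cells grown in 1536-well plates; yeast grown about 18 h at 30C before absorbance read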
PostGolgi ctrl = growth of the yeast control strain, post-Golgi counter-screen; 5% of 98,000 active; efflux-deficient yeast background strain, growth absorbance A615, 16 h; inhibition, % at 10 µM
MT1-MMP txn act = MT1-MMP promoter transcription activation; 0.16% of 86,000 active; HT1080 MT1-MMP promoter luciferase reporter, luminescence, overnight; hits give high values; activation factor at 10 µM;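 active means activation factor of at least 2 for MT1-MMP transcription at 10 µM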
Measles CPE = protection of cells from measles virus | Measles virus-infected cells, CPE protection, absorbance | protection (pct of control), % at 4 µM | 1.5% of 140,000 active | AID 841; in the data active means protection mostly above about 24%, no sharp cut-off; inactive means mostly below about 26%
* hit, by the source's call. Unless noted, no stated cut-off is given here; in the data, active means inhibition above about 30%; inactive means the rest.

Nc1ccc2nc(-c3ccc(Cl)cc3)[nH]c2c1 was read as PostGolgi yeast -7, PostGolgi ctrl 16 and Measles CPE 23.
For CCN1CCN(C(=O)c2ccc(COc3ccc(Cl)cc3)o2)CC1 the results were PostGolgi yeast 6, PostGolgi ctrl -7, MT1-MMP txn act 1.1 and Measles CPE 42*.
Screening CC[C@H]1C2=C3C(CC[C@H]4C(OCc5ccc(F)cc5C(F)(F)F)OC[C@](C)([C@@H]34)N(C(=O)OC(C)(C)C)C2)C(COC(C)=O)C1COC(C)=O (some centres not stated) returned MT1-MMP txn act 1.2.
Screening O=C(Cn1cnc2ccc(Br)cc2c1=O)c1cccs1 returned PostGolgi yeast -4, PostGolgi ctrl 21 and Measles CPE 12.
O=C(/C=C/c1cccc([N+](=O)[O-])c1)N1CCN(Cc2ccc3c(c2)OCO3)CC1 was read as Measles CPE 7.
For Cc1cc2ccc(C)c(C)c2nc1SCC(=O)c1cccs1 the results were PostGolgi yeast -6, PostGolgi ctrl 10 and Measles CPE 32*.
`CC(C)c1nnc(NC(=O)c2c(O)c3cccc4c3n(c2=O)CCC4)s1` gave PostGolgi yeast 80*, PostGolgi ctrl 59*, MT1-MMP txn act 0.8 and Measles CPE 24.
Screening O=[N+]([O-])c1cc(/C=N/O)ccc1SCc1ccccc1 returned PostGolgi yeast -6, PostGolgi ctrl 4 and Measles CPE 75*.
`C/C(Cl)=C\Cn1c(Nc2ccccc2)nc2c1c(=O)n(C)c(=O)n2C` gave PostGolgi yeast 18, PostGolgi ctrl 9, MT1-MMP txn act 1 and Measles CPE 25*.
COC(=O)CNC(=O)c1c(-c2c(Cl)cccc2Cl)noc1C was read as PostGolgi yeast 0, PostGolgi ctrl 5 and Measles CPE 41*.
For Cc1ccc2[nH]c(=O)c(CN(Cc3nnnn3Cc3ccccc3)C3CCCC3)cc2c1 the results were PostGolgi yeast -9, PostGolgi ctrl -2, MT1-MMP txn act 1 and Measles CPE 6.
For O=C(NCCCc1ccccc1)C1CCN(c2nnc(-n3cccc3)s2)CC1 the results were PostGolgi yeast -3, PostGolgi ctrl 39*, MT1-MMP txn act 1.1 and Measles CPE 1.
Screening Cc1nc(Cl)c2c(n1)NC1=C(O2)C(=O)CCC1 returned Measles CPE 13.
Screening N#Cc1ccccc1Sc1ccccc1C(=O)OCc1nnc(-c2ccccc2)o1 returned PostGolgi yeast 1, PostGolgi ctrl 11, MT1-MMP txn act 1.2 and Measles CPE 4.
For Cc1ccc(C2CN(C)C3(C(=O)Nc4ccccc43)C23COc2ccccc2C3=O)cc1 (configuration not stated) the results were PostGolgi yeast -5, PostGolgi ctrl 80* and Measles CPE 12.
`CCc1ccc(C2=NN(c3ccc(S(N)(=O)=O)cc3)C(c3ccc(F)cc3)C2)cc1` (configuration not stated) gave PostGolgi yeast 18, PostGolgi ctrl 91* and Measles CPE 12.
Nc1ncnc2c1ncn2[C@@H]1O[C@H](CO)[C@@H](O)[C@H]1O was read as MT1-MMP txn act 1.1 and Measles CPE 45*.
`CSc1ncccc1C(=O)OCc1ccccc1` gave PostGolgi yeast -8, PostGolgi ctrl -4, MT1-MMP txn act 1.5 and Measles CPE 10.
CCc1ccc(NC(=S)NC(=O)CC(C)C)cc1 was read as Measles CPE 11.
For O=[N+]([O-])c1cc(/C=N/O)ccc1Sc1ccccc1 the results were PostGolgi yeast 9, PostGolgi ctrl 15 and Measles CPE 7.
`O=C(Nc1ccc(Cl)cc1)N1CCC(c2nc(-c3cccs3)no2)CC1` gave PostGolgi ctrl 44*, MT1-MMP txn act 1.3 and Measles CPE 10.
COc1ccc(-c2cc(C(=O)N3CCCc4ccccc43)no2)cc1 was read as PostGolgi yeast 1, PostGolgi ctrl 9, MT1-MMP txn act 1.4 and Measles CPE 2.
O=C(O)C1CCCCC1C(=O)NCc1ccccc1 (configuration not stated) was read as PostGolgi yeast -3, PostGolgi ctrl 6, MT1-MMP txn act 2* and Measles CPE 4.
For CC(C)C(NS(=O)(=O)c1cccc2nsnc12)C(=O)Nc1nc2ccc(Cl)cc2s1 (configuration not stated) the results were PostGolgi yeast -1, PostGolgi ctrl 47* and Measles CPE 11.
Screening O=C(Nc1nnc(-c2ccccc2)o1)c1ccc(Cl)cc1 returned PostGolgi yeast 110*, PostGolgi ctrl 74*, MT1-MMP txn act 0.9 and Measles CPE 7.
`FC(F)(F)c1cc(-c2ccc3c(c2)OCO3)nc(NCc2ccco2)n1` gave PostGolgi yeast 5, PostGolgi ctrl 7, MT1-MMP txn act 1.2 and Measles CPE 66*.
`CCOC(=O)C1=C(C)N(CCCC(=O)O)C(=O)NC1c1ccc2c(c1)OCO2` (configuration not stated) gave MT1-MMP txn act 1.1.
Screening CCOC(=O)c1c(-c2cccs2)csc1NC(=O)CN1CC(C)OC(C)C1 (configuration not stated) returned PostGolgi yeast -3, PostGolgi ctrl 43*, MT1-MMP txn act 0.9 and Measles CPE 4.
Screening Nc1ccc(C(=O)OCC(=O)N2CCc3ccccc3C2)cc1[N+](=O)[O-] returned Measles CPE 39.
Screening C=CCn1c(N)c(C(=O)OC(C)(C)C)c2nc3ccccc3nc21 returned PostGolgi yeast 19, PostGolgi ctrl 10, MT1-MMP txn act 1.3 and Measles CPE 10.
For O=S(=O)(/C=C/c1ccccc1)Oc1ccccc1 the results were PostGolgi yeast 2, PostGolgi ctrl 2, MT1-MMP txn act 1.2 and Measles CPE 9.
CCC1=C2CC[C@H]3C(=O)N(c4ccccc4)C(=O)[C@H]3[C@H]2[C@@]2(Cc3ccccc3)C(=O)N(CC(=O)OC)C(=O)N2C1=O was read as MT1-MMP txn act 1.1.
For Cc1nc(CN2CCN(C(=O)c3ccc(C(C)(C)C)cc3)CC2)cs1 the results were PostGolgi yeast 4, PostGolgi ctrl 1 and Measles CPE 18.
Screening CCC1=NN(C(=O)Cc2ccc(OC)c(OC)c2)C(O)(C(F)(F)F)C1 (configuration not stated) returned Measles CPE 18.
Screening COC(=O)[C@@]1(Cc2ccc(F)cc2)[C@H]2c3cc(C(=O)N4CCCC4)n(Cc4c(CO)[nH]cc(C)c4=O)c3C[C@H]2CN1C(=O)c1ccccc1 returned MT1-MMP txn act 1.2.
For Cc1ccc(-n2nnnc2-c2nc3ccccc3s2)cc1 the results were Measles CPE 7.
For O=[N+]([O-])c1ccc(C2Oc3ccccc3C3CC(c4ccccc4)=NN32)s1 (configuration not stated) the results were Measles CPE 19.
For O=C(NCc1ccco1)c1ccc(COCC(F)(F)C(F)F)cc1 the results were PostGolgi yeast 3, PostGolgi ctrl 8, MT1-MMP txn act 1 and Measles CPE 33*.
CC(Nc1ccc(Cl)cc1)c1cc(Cl)ccc1O (configuration not stated) was read as MT1-MMP txn act 1.2 and Measles CPE 6.
Cc1ccc(Cn2c(=O)c3c(nc4n3CCCN4Cc3ccccc3)n(C)c2=O)cc1 was read as PostGolgi yeast 6, PostGolgi ctrl 39*, MT1-MMP txn act 1.1 and Measles CPE 2.
S=C(NCCc1ccccc1)Nc1ccc(Br)cc1 was read as Measles CPE 1.

Assay outcomes from PubChem BioAssay.
